Laboratory results reported in PubChem BioAssay (NCI).
Compounds without any hit were thinned out: in the full panel of roughly 83,000, 20% have a hit.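 Treatment: one concentration, 48 hours, 96-well format. Scoring: percent growth, with anything below 10 considered active.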 Calls of active or inactive are those of the source.

How the values were obtained:
Test in all cases: NCI-60 one-dose screen, 48 h (100 = growth as untreated, 0 = no growth, -100 = all killed)
HCT-15 colon = tested on: HCT-15 colon
HT29 colon = tested on: HT29 colon
SNB-75 CNS = tested on: SNB-75 CNS
SNB-19 CNS = tested on: SNB-19 CNS
U251 CNS = tested on: U251 CNS
PC-3 prostate = tested on: PC-3 prostate
SK-MEL-5 melanoma = tested on: SK-MEL-5 melanoma
UACC-62 melanoma = tested on: UACC-62 melanoma
LOX IMVI melanoma = tested on: LOX IMVI melanoma
SK-MEL-28 melanoma = tested on: SK-MEL-28 melanoma

Measured: growth

CC1=CC=C(NC(=O)/C=C/c2ccccc2)CC1Nc1nccc(-c2cccnc2)n1 (stereo unspecified)
active: SNB-75 CNS; 10 µM unless noted 8.46% | SK-MEL-5 melanoma; 10 µM unless noted -42.9%
inactive: HCT-15 colon; 10 µM unless noted 14.6% | HT29 colon; 10 µM unless noted 13.6% | SNB-19 CNS; 10 µM unless noted 66.8% | U251 CNS; 10 µM unless noted 38.1% | PC-3 prostate; 10 µM unless noted 25.2% | UACC-62 melanoma; 10 µM unless noted 37.9% | LOX IMVI melanoma; 10 µM unless noted 41.3% | SK-MEL-28 melanoma; 10 µM unless noted 35.3%

CC(=O)/C=C/c1ccc(OCc2ccc(C(C)(C)C)cc2)cc1
active: HT29 colon; 100 µM 8.01% | SNB-75 CNS; 100 µM -11.6% | SK-MEL-5 melanoma; 100 µM -6.85% | UACC-62 melanoma; 100 µM -3.4% | SK-MEL-28 melanoma; 100 µM -1.32%
inactive: HCT-15 colon; 10 µM 64.7% | HCT-15 colon; 100 µM 22.2% | HT29 colon; 10 µM 42.4% | SNB-75 CNS; 10 µM 94.7% | SNB-19 CNS; 10 µM 98.5% | SNB-19 CNS; 100 µM 28.5% | U251 CNS; 10 µM 88.9% | U251 CNS; 100 µM 37.7% | PC-3 prostate; 10 µM 79.1% | PC-3 prostate; 100 µM 14% | SK-MEL-5 melanoma; 10 µM 50.3% | UACC-62 melanoma; 10 µM 74.2% | SK-MEL-28 melanoma; 10 µM 85.5%

Nn1c(-c2ccc(Cl)cc2)nc2c(-c3ccc(Cl)cc3)nc3ccc(Cl)cc3c2c1=O
inactive: HCT-15 colon; 10 µM unless noted 58.2% | SNB-19 CNS; 10 µM unless noted 28.2% | PC-3 prostate; 10 µM unless noted 36.6% | SK-MEL-5 melanoma; 10 µM unless noted 52.5% | UACC-62 melanoma; 10 µM unless noted 30.3% | LOX IMVI melanoma; 10 µM unless noted 20.2%
active: HT29 colon; 10 µM unless noted 7.88% | SNB-75 CNS; 10 µM unless noted -51.4% | U251 CNS; 10 µM unless noted -63.5% | SK-MEL-28 melanoma; 10 µM unless noted -67.2%

CC(=O)/C=C/c1ccc(OCc2ccc(Cl)cc2)cc1
active: SK-MEL-5 melanoma; 100 µM -37%
inactive: HCT-15 colon; 10 µM 96.7% | HCT-15 colon; 100 µM 42% | HT29 colon; 10 µM 94.3% | HT29 colon; 100 µM 36.2% | SNB-75 CNS; 10 µM 91% | SNB-75 CNS; 100 µM 35.6% | SNB-19 CNS; 10 µM 105% | SNB-19 CNS; 100 µM 51.7% | U251 CNS; 10 µM 88.3% | U251 CNS; 100 µM 33.9% | PC-3 prostate; 10 µM 90% | PC-3 prostate; 100 µM 36.1% | SK-MEL-5 melanoma; 10 µM 97.7% | UACC-62 melanoma; 10 µM 95.5% | UACC-62 melanoma; 100 µM 24.6% | LOX IMVI melanoma; 10 µM 86.7% | LOX IMVI melanoma; 100 µM 32.2% | SK-MEL-28 melanoma; 10 µM 112% | SK-MEL-28 melanoma; 100 µM 26.1%

COc1cc(C=O)ccc1Oc1ccc([N+](=O)[O-])cc1[N+](=O)[O-]
inactive: HCT-15 colon; 10 µM unless noted 108% | HT29 colon; 10 µM unless noted 108% | SNB-75 CNS; 10 µM unless noted 93.1% | SNB-19 CNS; 10 µM unless noted 90.3% | U251 CNS; 10 µM unless noted 93.2% | PC-3 prostate; 10 µM unless noted 94.4% | SK-MEL-5 melanoma; 10 µM unless noted 98.6% | UACC-62 melanoma; 10 µM unless noted 82.3% | LOX IMVI melanoma; 10 µM unless noted 82% | SK-MEL-28 melanoma; 10 µM unless noted 107%

COc1ccc2c(c1)c(C(=O)c1nc(-c3cn(C)c4ccccc34)no1)cn2C
inactive: HCT-15 colon; 10 µM unless noted 82.9% | HT29 colon; 10 µM unless noted 88.8% | SNB-75 CNS; 10 µM unless noted 108% | SNB-19 CNS; 10 µM unless noted 92.8% | U251 CNS; 10 µM unless noted 101% | PC-3 prostate; 10 µM unless noted 83.8% | SK-MEL-5 melanoma; 10 µM unless noted 82.2% | UACC-62 melanoma; 10 µM unless noted 76.6% | LOX IMVI melanoma; 10 µM unless noted 103% | SK-MEL-28 melanoma; 10 µM unless noted 93.4%

CC(=O)/C=C/c1ccc(N(CCO)Cc2ccc(C(C)(C)C)cc2)cc1
inactive: HCT-15 colon; 10 µM 62.5% | HT29 colon; 10 µM 59.4% | SNB-75 CNS; 10 µM 76.3% | SNB-19 CNS; 10 µM 102% | U251 CNS; 10 µM 75.9% | PC-3 prostate; 10 µM 66% | SK-MEL-5 melanoma; 10 µM 70% | UACC-62 melanoma; 10 µM 76.5% | SK-MEL-28 melanoma; 10 µM 89.1%
active: HCT-15 colon; 100 µM -83% | HT29 colon; 100 µM -81.5% | SNB-75 CNS; 100 µM -92.3% | SNB-19 CNS; 100 µM -89.9% | U251 CNS; 100 µM -100% | PC-3 prostate; 100 µM -90.3% | SK-MEL-5 melanoma; 100 µM -99.5% | UACC-62 melanoma; 100 µM -86.3% | SK-MEL-28 melanoma; 100 µM -90.7%

O=C1/C(=C/c2ccccc2)CN(C(=O)C(Cl)Cl)C/C1=C\c1ccccc1
inactive: SNB-75 CNS; 10 µM unless noted 43.9%
active: HCT-15 colon; 10 µM unless noted -24.2% | HT29 colon; 10 µM unless noted 5.46% | SNB-19 CNS; 10 µM unless noted -35.8% | U251 CNS; 10 µM unless noted -63.8% | PC-3 prostate; 10 µM unless noted -32.8% | SK-MEL-5 melanoma; 10 µM unless noted -32.3% | UACC-62 melanoma; 10 µM unless noted -66.4% | LOX IMVI melanoma; 10 µM unless noted -88.4% | SK-MEL-28 melanoma; 10 µM unless noted -25.7%

CC(=O)/C=C/c1ccc(N(C)Cc2ccc(C(C)(C)C)cc2)cc1
active: HCT-15 colon; 100 µM -36.9% | HT29 colon; 100 µM -10.7% | SNB-75 CNS; 100 µM -59.5% | SNB-19 CNS; 100 µM -31.2% | U251 CNS; 100 µM -100% | PC-3 prostate; 100 µM -26.1% | SK-MEL-5 melanoma; 100 µM -100% | UACC-62 melanoma; 100 µM -57.1% | LOX IMVI melanoma; 100 µM -100% | SK-MEL-28 melanoma; 100 µM -82.3%
inactive: HCT-15 colon; 10 µM 87.5% | HT29 colon; 10 µM 78.1% | SNB-75 CNS; 10 µM 102% | SNB-19 CNS; 10 µM 110% | U251 CNS; 10 µM 89.8% | PC-3 prostate; 10 µM 77.6% | SK-MEL-5 melanoma; 10 µM 74.7% | UACC-62 melanoma; 10 µM 78.8% | LOX IMVI melanoma; 10 µM 80.1% | SK-MEL-28 melanoma; 10 µM 92.5%

Nc1nc2ccccc2c2c(=O)c3ccc(Cl)cc3sc12
inactive: HCT-15 colon; 10 µM unless noted 101% | HT29 colon; 10 µM unless noted 98% | SNB-75 CNS; 10 µM unless noted 96.3% | SNB-19 CNS; 10 µM unless noted 102% | U251 CNS; 10 µM unless noted 84.8% | PC-3 prostate; 10 µM unless noted 89.9% | SK-MEL-5 melanoma; 10 µM unless noted 104% | UACC-62 melanoma; 10 µM unless noted 92.5% | LOX IMVI melanoma; 10 µM unless noted 98% | SK-MEL-28 melanoma; 10 µM unless noted 110%
